Structures are written as SMILES. The whole screen tested about 310,000 compounds, of which about 14,000 (4.5%) showed an effect of 50% or more. Effects have a minus sign here. Many of the other results were omitted from the sample, so strong results are more common in it than they were.
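Further: peak tail current of the secondary pulse compared with the same well before compound.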

The target in this assay is human ether-à-go-go-related gene (hERG) potassium channel (human, UniProt Q12809). Description: primary screen, population patch clamp on CHO cells stably expressing hERG; higher = less effect of the substance.
Sequence of human ether-à-go-go-related gene (hERG) potassium channel (Q12809 whole entry, looked up): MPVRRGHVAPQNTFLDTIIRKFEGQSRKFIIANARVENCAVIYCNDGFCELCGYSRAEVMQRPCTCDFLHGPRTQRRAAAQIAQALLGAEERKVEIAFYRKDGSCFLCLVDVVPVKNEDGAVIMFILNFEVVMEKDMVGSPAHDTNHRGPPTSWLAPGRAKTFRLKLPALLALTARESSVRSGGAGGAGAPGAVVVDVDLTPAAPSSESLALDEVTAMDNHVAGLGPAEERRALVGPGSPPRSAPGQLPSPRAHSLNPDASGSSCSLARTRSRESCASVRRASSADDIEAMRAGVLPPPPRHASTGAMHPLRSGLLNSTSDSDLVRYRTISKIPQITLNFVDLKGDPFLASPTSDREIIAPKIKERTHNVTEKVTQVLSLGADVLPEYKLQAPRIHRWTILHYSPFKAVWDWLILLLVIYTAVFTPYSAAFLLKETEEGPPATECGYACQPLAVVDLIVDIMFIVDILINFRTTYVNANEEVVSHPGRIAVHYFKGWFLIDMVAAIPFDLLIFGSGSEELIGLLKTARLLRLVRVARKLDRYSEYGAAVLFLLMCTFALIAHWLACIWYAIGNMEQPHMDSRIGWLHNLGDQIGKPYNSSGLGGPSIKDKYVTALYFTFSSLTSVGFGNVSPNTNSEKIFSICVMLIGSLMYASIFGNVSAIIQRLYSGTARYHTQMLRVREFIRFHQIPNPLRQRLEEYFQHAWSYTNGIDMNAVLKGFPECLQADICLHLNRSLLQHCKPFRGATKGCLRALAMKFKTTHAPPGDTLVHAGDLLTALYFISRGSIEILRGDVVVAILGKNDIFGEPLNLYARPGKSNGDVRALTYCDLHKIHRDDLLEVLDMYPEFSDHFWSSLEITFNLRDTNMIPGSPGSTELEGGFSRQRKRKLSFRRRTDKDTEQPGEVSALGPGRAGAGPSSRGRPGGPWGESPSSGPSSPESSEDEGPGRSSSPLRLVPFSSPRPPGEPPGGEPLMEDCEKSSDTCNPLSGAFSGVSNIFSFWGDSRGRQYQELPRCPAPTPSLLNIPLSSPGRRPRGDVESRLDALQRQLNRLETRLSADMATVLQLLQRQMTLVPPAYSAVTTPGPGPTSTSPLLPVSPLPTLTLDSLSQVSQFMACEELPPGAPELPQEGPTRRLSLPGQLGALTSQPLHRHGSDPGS
For the compound `COc1ccccc1NC(=O)CC1C(=O)Nc2c1c(=O)n(C)c(=O)n2C` (stereo not shown), the “hERG current change (%, negative = inhibition) at 10uM” value worked out at 4.88%.
Consider `CCCCn1c(SCC(=O)N2CCOCC2)nc2ccccc2c1=O`, for which the “hERG current change (%, negative = inhibition) at 10uM” value was -68.4%.
Turning to `CCc1nnc(NS(=O)(=O)c2ccc(NC(=O)/C=C/c3ccc(F)cc3)cc2)s1`, the “hERG current change (%, negative = inhibition) at 10uM” value was 8.28%.
Then `Cc1ccc(S(=O)(=O)N(C)c2nc3ccccc3n3c(C(C)C)nnc23)cc1`, with -28.1%; and `C=CCc1cccc(CNc2ccc(S(=O)(=O)Nc3nccnc3OC)cc2)c1O`, with -9.98%; and `CSc1nnc(NC(=O)c2cccc(S(=O)(=O)N3CCOCC3)c2)s1`, with -5%.
As to `O=C(Nc1cccc2c1CCCC2)c1ccc(Cl)c([N+](=O)[O-])c1`, the “hERG current change (%, negative = inhibition) at 10uM” value is listed as 5.81%.
As for `Cn1nc(-c2ccc(C(=O)O)cc2)c2ccccc2c1=O`, the figure is 11.6%; as for `CC(CSc1nnnn1-c1ccccc1)Cn1c(N2CCCC2)nc2c1c(=O)[nH]c(=O)n2C` (stereo not shown), -45.1%; as for `CCOc1ccccc1Oc1coc2cc(OCC(=O)O)ccc2c1=O`, 24.3%.
Then `NC(=O)C1CCN(c2oc(-c3ccc(F)cc3)nc2S(=O)(=O)c2ccccc2)CC1`, with -17.4%; and `COc1ccc([C@H]2CC(=O)C=C(c3ccnc4ccc(Cl)cc34)C2)cc1`, with -57.6%.
With `Cc1ccccc1OCC(=O)NCC(c1ccco1)N1CCCCC1` (stereo not shown), the “hERG current change (%, negative = inhibition) at 10uM” value is -31.4%.
Then `CN(C)CCn1cnc2c1c(=O)[nH]c(=O)n2Cc1ccccc1.Cl`, with 27.6%; and `COc1ccccc1CN1CCN(Cc2nc(Cc3ccccc3)no2)CC1`, with -36%; and `CCN(CC)CCNC(=O)c1ccc(NC(=O)c2c(C)nn(-c3ccc(F)cc3)c2Cl)cc1`, with -60%.
As for `C[C@@]12CCC3[C@@](CCC4[C@@]3(C)CCC[C@@]4(C)C(=O)N3CCCCC3)(CC1=O)C2` (stereo partly shown), the figure is 7.27%.
Then `O=C(O)CCCCCn1c(SCC(=O)c2ccc(O)c(O)c2)nc2ccsc2c1=O`, with 32.2%; and `C1CCC(C(CC2CCCCN2)C2CCCCC2)CC1.O=C(O)/C=C\C(=O)O` (stereo not shown), with -22.6%; and `O=C(NC1CCCc2ccccc21)c1ccc(Br)cc1` (stereo not shown), with -7.78%.
Regarding `CCCCCC(=O)Nc1ccccc1N1CCN(c2ccccc2)CC1`, the “hERG current change (%, negative = inhibition) at 10uM” value is -0.752%.
Then `O=C(NCCc1ccncc1)Nc1cccc(Cl)c1`, with -3.75%; and `COc1ccc(OCC(O)CN(C)C(=O)/C=C/c2cccc([N+](=O)[O-])c2)cc1` (stereo not shown), with -80.5%; and `COc1cc(NC(=O)CSc2nnnn2-c2ccccc2)cc(OC)c1OC`, with -0.308%.
Then `Cc1noc(C)c1CSCC(=O)Nc1ccc(S(C)(=O)=O)cc1`, with 15.2%; and `Oc1ccccc1C1=Nc2ncnn2C(c2ccccc2)C1` (stereo not shown), with -16.6%.
As for `Cc1ccc(-c2csc(NC(=O)c3c(C)noc3C)n2)cc1`, the figure is -31.7%; as for `CCCC1CCC(=C(C#N)C(N)=O)CC1` (stereo not shown), -32.8%; as for `O=c1[nH]c(=O)n(-c2ccc(F)cc2)c(O)c1/C=C1\C=Nc2ccccc21`, 6.63%.
Regarding `O=C(CCNC(=O)c1ccccc1Cl)NCCCSc1ccccc1`, the “hERG current change (%, negative = inhibition) at 10uM” value is given as -8.64%.
As for `COC(=O)c1c(C)oc2ccc(OC(=O)N3CCOCC3)cc12`, the figure is -8.62%; as for `Cc1sc2nc(CN3CCOCC3)nc(NS(=O)(=O)c3ccc4c(c3)OCCO4)c2c1C`, 6.33%.
Then `CC1CCN(C(=O)C(C)c2ccc([N+](=O)[O-])cc2)CC1` (stereo not shown), with -3.41%; and `COc1nc(NCCN2CCOCC2)nc(Nc2ccccc2)n1`, with -50.5%; and `O=C(COc1coc(CN2CCc3ccccc3C2)cc1=O)Nc1ccc([N+](=O)[O-])cc1`, with -31.7%.
As for `O=C(CCS(=O)(=O)c1ccc(Cl)cc1)N1CCN(c2ccccc2F)CC1`, the figure is -12.2%; as for `Cc1nnc(Sc2cc(C(=O)NCCCN(C)Cc3ccccc3)c3ccccc3n2)s1`, -56.2%.
In the case of `O=S(=O)(NCC(c1cccnc1)N1CCN(Cc2ccccc2)CC1)c1ccccc1` (stereo not shown), the “hERG current change (%, negative = inhibition) at 10uM” value is listed as -68.9%.
For `O=S(=O)(c1ccc(C(F)(F)F)cc1)N1CCCN(c2ccc(C(F)(F)F)cn2)CC1`, the “hERG current change (%, negative = inhibition) at 10uM” value was 5.3%.
Then `COc1ccc(-c2nn(-c3ccccc3F)cc2CNCCn2nc(C)cc2C)cc1`, with -50.2%.
As for `CCCn1c(SC(C)C(=O)N2CCOCC2)nc2ccc(Br)cc2c1=O` (stereo not shown), the figure is -56.1%.
Then `O=CN1CCN(C(C(=O)NC2CCCCC2)c2ccc(Cl)cc2)CC1` (stereo not shown), with -15%; and `Cc1ccc(C(C)C)c(OCCn2ccnc2C)c1.O=C(O)C(=O)O`, with -35.1%; and `NC(=O)CC(NC(=O)Cc1ccc(Br)cc1)c1ccc(N2CCN(c3ccccn3)CC2)c([N+](=O)[O-])c1` (stereo not shown), with 17.2%.
On to `CCc1cccc(CC)c1-n1c(-c2cccnc2)n[nH]c1=S`, for which the “hERG current change (%, negative = inhibition) at 10uM” value is listed as 18.1%.
As for `CCOCCCNC(=O)Cc1ccc(-n2c(CC)nc3cccnc32)cc1`, the figure is -8.18%.
